# From the supplement of paper PMC9262897, “Low-cost anti-mycobacterial drug discovery using engineered E. coli” (Nature Communications, 2022)
# Counter-ions that a name gives are not always drawn. ± gives the standard deviation of the averaged measurements.
# System: E. coli TESEC Mtb Alr
# Assay: growth (OD600 after 10 h); higher = more growth (less inhibition)
# Details: compound 0.1 mM
# Experimental: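 TESEC Mtb Alr E. coli, or the Alr+ wild-type control, in 384-well plates with Prestwick library compounds at 0.1 mM and 1% DMSO, across arabinose induction levels of 1E3 to 1E7 nM. Growth is read as OD600 after 10 h at 37 °C in triplicate biological replicates.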
# [1] = arabinose 1000 nM, raw OD600 reference: median of DMSO wells 0.294, cell-free background 0.041
# [2] = arabinose 10000 nM, raw OD600 reference: median of DMSO wells 0.264, cell-free background 0.041
# [3] = arabinose 100000 nM, raw OD600 reference: median of DMSO wells 0.201, cell-free background 0.041
# [4] = arabinose 1000000 nM, raw OD600 reference: median of DMSO wells 0.193, cell-free background 0.041
# [5] = arabinose 10000000 nM, raw OD600 reference: median of DMSO wells 0.146, cell-free background 0.041
Structure (SMILES),growth [1],growth [2],growth [3],growth [4],growth [5]
O=C1CCC(N2C(=O)c3ccccc3C2=O)C(=O)N1 (stereo not given) [Thalidomide],0.283 ± 0.0041,0.269 ± 0.014,0.204 ± 0.012,0.192 ± 0.0034,0.135 ± 0.0057
Cc1cc2c(cc1S(N)(=O)=O)S(=O)(=O)CCC2 [Meticrane],0.292 ± 0.011,0.259 ± 0.012,0.234 ± 0.034,0.172 ± 0.013,0.142 ± 0.0066
OCCN1CCN(CCCN2c3ccccc3C=Cc3ccccc32)CC1 [Opipramol dihydrochloride],0.271 ± 0.023,0.245 ± 0.0065,0.179 ± 0.0079,0.0873 ± 0.0083,0.137 ± 0.003
C#C[C@]1(O)CC[C@H]2[C@@H]3CCC4=C(CCC(=O)C4)[C@H]3CC[C@@]21C [Norethynodrel],0.142 ± 0.0092,0.107 ± 0.0051,0.157 ± 0.0071,0.0575 ± 0.0014,0.089 ± 0.0065
OCCOCCN1CCN(C2=Nc3ccccc3Sc3ccccc32)CC1 [Quetiapine hemifumarate],0.25 ± 0.0048,0.255 ± 0.0044,0.203 ± 0.026,0.121 ± 0.0057,0.151 ± 0.0081
COc1ccc(OC)c(C(O)CNC(=O)CN)c1 (stereo not given) [Midodrine hydrochloride],0.291 ± 0.0075,0.281 ± 0.0091,0.204 ± 0.02,0.186 ± 0.0048,0.141 ± 0.0067
CN(C)CC/C=C1\c2ccccc2CSc2ccccc21 [Dosulepin hydrochloride],0.208 ± 0.0074,0.309 ± 0.019,0.211 ± 0.0092,0.146 ± 0.0095,0.163 ± 0.0079
CC(C(=O)O)c1cccc(Oc2ccccc2)c1 (stereo not given) [Fenoprofen calcium salt dihydrate],0.267 ± 0.013,0.266 ± 0.0086,0.147 ± 0.0054,0.192 ± 0.0067,0.134 ± 0.0015
